Test results published in PubChem BioAssay (Tox21).
Results filed as inconclusive are left out. Entries that show only a call come without a potency. Activity calls are given as the source filed them. Calls follow the shape of the full dose curve.

These compounds were tested against Retinoic acid receptor RXR-alpha (Homo sapiens) (UniProt P19793) (assay: qHTS assay to identify small molecule agonists of the RXR signaling pathway (AID 1159527; also: nearly all actives have a fitted effect of over 35% in size)). Conditions: HEK293T RXRa-UAS-bla, beta-lactamase ratio, 16 h; series mostly up to 76.8 µM.
Outline: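 Agonist-mode beta-lactamase reporter assay: HEK 293T RXR-alpha-UAS-bla cells treated 16 hr at 37 C with compounds, 9-cis retinoic acid as positive control. LiveBLAzer FRET substrate, 405 nm excitation, 460/530 nm emission.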
Potency is read from the fitted curve at half-maximal effect.

Sequence of Retinoic acid receptor RXR-alpha (Homo sapiens) (P19793 whole entry, looked up): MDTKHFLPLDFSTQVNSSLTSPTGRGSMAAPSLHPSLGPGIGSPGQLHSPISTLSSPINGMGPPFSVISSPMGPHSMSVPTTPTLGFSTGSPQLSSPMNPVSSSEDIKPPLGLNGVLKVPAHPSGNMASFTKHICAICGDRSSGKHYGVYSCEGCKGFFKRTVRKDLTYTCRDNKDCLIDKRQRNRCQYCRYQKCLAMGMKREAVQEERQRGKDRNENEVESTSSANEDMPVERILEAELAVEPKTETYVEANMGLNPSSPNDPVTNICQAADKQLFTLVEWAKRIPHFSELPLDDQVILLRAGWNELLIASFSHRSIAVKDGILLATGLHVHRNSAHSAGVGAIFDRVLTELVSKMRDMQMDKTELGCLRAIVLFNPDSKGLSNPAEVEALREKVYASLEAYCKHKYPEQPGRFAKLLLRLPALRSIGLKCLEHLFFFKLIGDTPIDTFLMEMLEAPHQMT

`CC1=CC(=O)CC(C)(C)C1` was tested. Which Potency did it give?
Its Potency is “inactive”.

With `Clc1cccc(Cl)c1NC1=NCCN1` as the compound, how does the Potency read?
Its Potency is “inactive”.

With `CC1(C)C(=O)N(Cl)C(=O)N1Cl` as the compound, how does the Potency read?
Its Potency is “inactive”.

Which Potency does the source give for `CCCCCCCC(=O)O` here?
Its Potency is “inactive”.

`O=C1O[C@H]([C@H](O)CO)C(O)=C1O` was tested. Which Potency did it give?
The Potency was “inactive”.

With `CS(=O)(=O)c1ccc(Cl)cc1` as the compound, how does the Potency read?
The Potency was “inactive”.

How did the Potency turn out when `OB(O)O` was run?
Its Potency is 15.5 µM (active).

`CC(=O)OCc1ccc2c(c1)OCO2` was tested. Which Potency did it give?
The Potency was “inactive”.

`CCCCCCCCCCCCCC(=O)O` was tested. Which Potency did it give?
The Potency was “inactive”.

Which Potency does the source give for `CC1(C)[C@@H](O[C@H]2O[C@H](C(=O)O)[C@@H](O)[C@H](O)[C@H]2O[C@@H]2O[C@H](C(=O)O)[C@@H](O)[C@H](O)[C@H]2O)CC[C@]2(C)[C@H]3C(=O)C=C4[C@@H]5C[C@@](C)(C(=O)O)CC[C@]5(C)CC[C@@]4(C)[C@]3(C)CC[C@@H]12` here?
The Potency was “inactive”.

`Cc1ccncc1` was tested. Which Potency did it give?
Its Potency is “inactive”.

How did the Potency turn out when `O=Cc1ccc(CO)o1` was run?
The Potency was “inactive”.

Which Potency does the source give for `CC(=O)Nc1ccc(CC(=O)O)cc1` here?
Its Potency is “inactive”.

For `COc1cc(NC(=O)CC(C)=O)c(OC)cc1Cl`, which Potency is on record?
The Potency was “inactive”.

Which Potency does the source give for `CC(C)c1ccc(C(C)C)cc1` here?
Its Potency is “inactive”.

`CCN(CC)CCNC(=O)c1ccc(N)cc1` was tested. Which Potency did it give?
The Potency was “inactive”.

With `O=C(NCC1CCCCN1)c1cc(OCC(F)(F)F)ccc1OCC(F)(F)F` (centres undefined) as the compound, how does the Potency read?
The Potency was “inactive”.

Which Potency does the source give for `C[n+]1ccn(CCO)c1` here?
Its Potency is “inactive”.

How did the Potency turn out when `O=[N+]([O-])c1cc(C(F)(F)F)ccc1Cl` was run?
The Potency was “inactive”.

`CCCCC(=O)O` was tested. Which Potency did it give?
The Potency was “inactive”.

For `C1CCCNCC1`, which Potency is on record?
Its Potency is “inactive”.

For `Nc1nc(N)c2nc(-c3ccccc3)c(N)nc2n1`, which Potency is on record?
Its Potency is 19 µM (active).

How did the Potency turn out when `COc1ccc([C@@H]2CC(=O)c3c(O)cc(O[C@@H]4O[C@H](CO[C@@H]5O[C@@H](C)[C@H](O)[C@@H](O)[C@H]5O)[C@@H](O)[C@H](O)[C@H]4O)cc3O2)cc1OC` was run?
Its Potency is “inactive”.

`CCCN(CCC)C(=O)SCC` was tested. Which Potency did it give?
The Potency was 12.3 µM (active).

Which Potency does the source give for `CC/C(C)=N/O` here?
Its Potency is “inactive”.

`CC/C=C(\C(=O)N[C@@H]1C(=O)N2C(C(=O)OCOC(=O)C(C)(C)C)=C(COC(N)=O)CS[C@H]12)c1csc(N)n1` was tested. Which Potency did it give?
The Potency was “inactive”.

For `COC(=O)CCCCC(=O)OC`, which Potency is on record?
The Potency was “inactive”.

Which Potency does the source give for `C[Si](C)(C)N[Si](C)(C)C` here?
Its Potency is “inactive”.

Which Potency does the source give for `COC(=O)/C=C\C(=O)OC` here?
Its Potency is “inactive”.

For `O=C1C(N(CO)C(=O)NCO)N(CO)C(=O)N1CO` (centres undefined), which Potency is on record?
Its Potency is “inactive”.

How did the Potency turn out when `NC(N)=S` was run?
The Potency was “inactive”.

`Nc1cccc(N)n1` was tested. Which Potency did it give?
Its Potency is “inactive”.

For `OCC(CO)(CO)CO`, which Potency is on record?
Its Potency is “inactive”.

Which Potency does the source give for `Oc1ccc(Cc2ccccc2O)cc1` here?
The Potency was “inactive”.
